# Out of some 310,000 compounds screened, about 14,000 (4.5%) showed an effect of 50% or more. Effects have a minus sign here. This excerpt belongs to a sample that is enriched for strong results.
# Biological target: human ether-à-go-go-related gene (hERG) potassium channel (human, UniProt Q12809)
# Experiment: primary screen, population patch clamp on CHO cells stably expressing hERG; higher = less effect of the substance
# 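Note: peak tail current of the secondary pulse compared with the same well before compound.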
# Sequence of human ether-à-go-go-related gene (hERG) potassium channel (Q12809 whole entry, looked up): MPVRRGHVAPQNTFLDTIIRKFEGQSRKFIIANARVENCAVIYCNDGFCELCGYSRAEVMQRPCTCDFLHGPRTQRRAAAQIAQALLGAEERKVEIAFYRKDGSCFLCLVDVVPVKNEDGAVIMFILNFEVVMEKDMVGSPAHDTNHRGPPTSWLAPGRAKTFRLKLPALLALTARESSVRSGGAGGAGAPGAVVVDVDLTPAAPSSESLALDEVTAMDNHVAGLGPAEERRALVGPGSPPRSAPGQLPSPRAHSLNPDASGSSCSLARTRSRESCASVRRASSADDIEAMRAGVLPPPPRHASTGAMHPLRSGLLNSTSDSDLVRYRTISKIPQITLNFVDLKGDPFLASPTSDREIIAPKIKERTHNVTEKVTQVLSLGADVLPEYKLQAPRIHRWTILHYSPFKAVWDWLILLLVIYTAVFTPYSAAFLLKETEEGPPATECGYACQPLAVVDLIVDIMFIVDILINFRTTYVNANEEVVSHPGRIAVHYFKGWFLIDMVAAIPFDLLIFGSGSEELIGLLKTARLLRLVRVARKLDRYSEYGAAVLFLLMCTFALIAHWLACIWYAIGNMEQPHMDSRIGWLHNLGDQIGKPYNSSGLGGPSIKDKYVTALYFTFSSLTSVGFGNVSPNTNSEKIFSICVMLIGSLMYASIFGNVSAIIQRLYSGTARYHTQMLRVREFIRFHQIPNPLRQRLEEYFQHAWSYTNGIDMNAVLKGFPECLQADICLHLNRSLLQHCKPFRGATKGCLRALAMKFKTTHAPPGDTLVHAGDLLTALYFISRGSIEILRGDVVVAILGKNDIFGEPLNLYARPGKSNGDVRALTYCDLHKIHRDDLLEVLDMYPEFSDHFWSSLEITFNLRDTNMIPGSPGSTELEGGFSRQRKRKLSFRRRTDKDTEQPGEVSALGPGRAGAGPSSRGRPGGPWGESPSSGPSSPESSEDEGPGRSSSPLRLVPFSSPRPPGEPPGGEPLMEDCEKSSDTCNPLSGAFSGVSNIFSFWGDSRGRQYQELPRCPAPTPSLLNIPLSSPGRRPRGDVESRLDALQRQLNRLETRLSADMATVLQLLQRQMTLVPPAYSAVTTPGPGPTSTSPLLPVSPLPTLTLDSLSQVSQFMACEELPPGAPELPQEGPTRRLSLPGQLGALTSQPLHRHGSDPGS
row,SMILES,"hERG current change (%, negative = inhibition) at 10uM"
1,CC(=O)n1nc(-c2cccnc2)nc1N,-7.75%
2,O=C(Nc1ccnn1C1CCN(C/C=C/c2ccccc2)CC1)C1CCCC1,-73%
3,CCCn1c(C)cc(/C=C(\C#N)C(=O)O)c1C,10.4%
4,CCN(CC)CCn1c(NS(=O)(=O)c2ccc(Cl)cc2)nc2ccccc21.Cl,-69.8%
5,Cc1ccc(Nc2ccc(C(N)=O)cc2[N+](=O)[O-])cc1C,8.9%
6,O=C(Nc1ccc(N2CCOCC2)cc1)NC1CCCCC1,6.25%
7,Cc1cc(C)cc(C(=O)Nc2cccc(NC(=O)c3ccco3)c2)c1,-14.2%
8,O=C(/C=C/c1cccc(F)c1)NC1CCN(Cc2ccccc2)CC1,-70.6%
9,Cc1ccc(NC(=O)CSc2nc(=O)n(CCCN3CCOCC3)c3c2CCCC3)cc1F,-50.2%
10,O=C(NCCSc1ccccc1)c1ccc(CN2CCOCC2)cc1,-10.3%
11,COc1ccc(N(CC(=O)NCc2cccnc2)S(=O)(=O)c2ccc(C)c([N+](=O)[O-])c2)cc1,-36.6%
12,O=C(NCCc1ccc(F)cc1)c1ccc2c(=O)n3c(nc2c1)CCC3,-45.7%
13,C[n+]1cccc(C2C(C#N)=C(N)Oc3c2ccc2ccccc32)c1.[I-] (stereo not drawn),13.7%
14,CCN(CC)CCNC(=O)c1ccccc1N,-5.76%
15,O=C(Cc1cscn1)c1ccc(O)cc1O,-9.71%
16,Fc1ccc(COc2ccccc2-c2ccnc3ncnn23)cc1,-6.51%
17,Cc1nn(Cc2c(Cl)cccc2Cl)c(Cl)c1C(=O)O,14.4%
18,COc1ccc(C(=O)NC(=S)Nc2ccccc2F)cc1,9.53%
19,Nc1nc2ccc(NC(=O)c3ccco3)cc2s1,11.7%
20,CCn1c(SCC(=O)N2CCOCC2)nc2sc3c(c2c1=O)CCCC3,-5.19%

row,SMILES,"hERG current change (%, negative = inhibition) at 10uM"
1,COc1ccccc1NC(=O)C(=O)NCc1ccncc1,-5.14%
2,CN(CC(=O)NCC(=O)Nc1ccc(F)cc1)C1CCS(=O)(=O)C1 (stereo not drawn),13.3%
3,COc1ccc(N2CCN(C(=O)C3CCCN3S(=O)(=O)c3cccc4nsnc34)CC2)cc1 (stereo not drawn),-30.6%
4,O=C1/C(=N\S(=O)(=O)c2cccs2)C([n+]2ccc(CCCc3ccccc3)cc2)=C([O-])c2ccccc21,-70.5%
5,COCCCn1c(=N)c(C(=O)NC2CCCCC2)cc2c(=O)n3ccccc3nc21,-78.8%
6,CCc1ccc(Nc2n[n+](-c3ccccc3)c(/C=C/c3ccccc3)s2)cc1.[Cl-],-69%
7,Cc1nc2sccn2c(=O)c1S(=O)(=O)NCCc1ccccc1,-21.5%
8,c1ccc(N2CCN(Cc3ccnc4ccccc34)CC2)cc1,-0.764%
9,O=C1C=C(NCc2ccncc2)CC(c2ccccc2)C1 (stereo not drawn),-70.7%
10,CC(NC(=O)c1cccc(S(=O)(=O)N2CCCCCC2)c1)c1ccccc1 (stereo not drawn),-58.2%
11,COc1cc(S(=O)(=O)NCC2CCCO2)c(OC)cc1Cl (stereo not drawn),10.6%
12,C=CCNC(=S)NNc1nc(Nc2ccccc2)nc(N2CCCCC2)n1,10.3%
13,O=S(=O)(Nc1ccc(N2CCOCC2)cc1)c1ccc(F)cc1,4.3%
14,Cc1cc2occ(CC(=O)N(CC(C)C)c3c(N)n(Cc4ccccc4)c(=O)[nH]c3=O)c2cc1C,-18.4%
15,CN(C)S(=O)(=O)c1cccc(C(=O)Nc2cc(Cl)cc(Cl)c2)c1,4.25%
16,Cc1nc2c(c3c1[nH]c1ccccc13)C(=O)CC(C)(C)C2,-0.41%
17,COCCn1c(SCC(=O)Nc2cccnc2Cl)nc2ccccc2c1=O,4.53%
18,CSc1ccc(/C=C(/NC(=O)c2ccccc2)C(=O)N2CCN(C)CC2)cc1,-75.9%
19,CC1(c2ccccc2)NC(=S)N2C1NC(=S)N2c1ccccc1 (stereo not drawn),10.2%
20,C=CCn1c(NCc2ccc(OC)cc2O)nc2ccccc21,-23.1%

row,SMILES,"hERG current change (%, negative = inhibition) at 10uM"
1,Cc1ccc(OCC(O)Cn2c3ccccc3c3ccccc32)cc1 (stereo not drawn),8.1%
2,Cc1cnnn1-c1ccc([N+](=O)[O-])cc1,23.5%
3,CNC(=O)COc1coc(CN2CCN(c3ccc(OC)cc3)CC2)cc1=O,1.11%
4,Cn1c(=O)c2c(nc(N3CCOCC3)n2C)n(C)c1=O,-4.44%
5,Cc1ccc(S(=O)(=O)N2CCCCC2)cc1NC(=O)CSc1nnc(N)s1,-20.2%
6,CCn1c(CNC(=O)COc2c(C)cccc2C)nnc1SCC(=O)Nc1nccs1,-51.8%
7,COc1ccc2nc(C)cc(N/N=C/c3ccc(F)cc3)c2c1,0.337%
8,Nc1cccc2c1C(=O)N(CCOc1ccccc1F)C2=O,20.2%
9,CC(=O)n1cc([C@H]2C=C(C(=O)O)O[C@@H](OCCCCO)C2)c2ccccc21,0.0595%
10,CCn1c(-c2c(Cl)c(C)nn2C)n[nH]c1=S,10.9%
11,CCn1c(CNC(=O)c2ccccc2Br)nnc1SCC(=O)Nc1nncs1,3.2%
12,CC(C)OCCCNc1ncnc2c1[nH]c1ccc(F)cc12,-2.39%
13,Cc1ccc(SCc2cn3c(C)cc(C)nc3n2)cc1,-67.1%
14,O=C(Nc1ccc(C(=O)O)cc1)/C(=C\c1ccc2c(c1)OCO2)NC(=O)c1ccc(Br)cc1,5.36%
15,CN1CCN(CCC(=O)N/N=C/c2cc3c(cc2[N+](=O)[O-])OCO3)CC1,9.64%
16,COc1ccc(CC(=O)Nc2c3c(nn2-c2cccc(C)c2C)CS(=O)(=O)C3)cc1,-24.5%
17,Cc1ccc(S(=O)(=O)N2CCCC2C(=O)Nc2cc(C)on2)cc1 (stereo not drawn),-1.05%
18,COc1cc(/C=C(\C#N)C(=O)Nc2cccc(C(=O)O)c2)ccc1OCc1ccc(F)cc1,22.6%
19,NNc1nc2cc3c(cc2s1)OCCO3,14.1%
20,CSc1ncc(CN2CCCC(C(=O)c3sccc3C)C2)cn1 (stereo not drawn),-55.2%
